Here are results for 51 compounds from ChEMBL document CHEMBL3988442, “University of Dundee, Small-Polar-MMV Screening Library” (2021).

Assay [1] addresses T1, Aspartate--tRNA(Asp/Asn) ligase (Mycobacterium tuberculosis (strain ATCC 25618 / H37Rv)) (UniProt P9WFW3).
T1 sequence (whole entry): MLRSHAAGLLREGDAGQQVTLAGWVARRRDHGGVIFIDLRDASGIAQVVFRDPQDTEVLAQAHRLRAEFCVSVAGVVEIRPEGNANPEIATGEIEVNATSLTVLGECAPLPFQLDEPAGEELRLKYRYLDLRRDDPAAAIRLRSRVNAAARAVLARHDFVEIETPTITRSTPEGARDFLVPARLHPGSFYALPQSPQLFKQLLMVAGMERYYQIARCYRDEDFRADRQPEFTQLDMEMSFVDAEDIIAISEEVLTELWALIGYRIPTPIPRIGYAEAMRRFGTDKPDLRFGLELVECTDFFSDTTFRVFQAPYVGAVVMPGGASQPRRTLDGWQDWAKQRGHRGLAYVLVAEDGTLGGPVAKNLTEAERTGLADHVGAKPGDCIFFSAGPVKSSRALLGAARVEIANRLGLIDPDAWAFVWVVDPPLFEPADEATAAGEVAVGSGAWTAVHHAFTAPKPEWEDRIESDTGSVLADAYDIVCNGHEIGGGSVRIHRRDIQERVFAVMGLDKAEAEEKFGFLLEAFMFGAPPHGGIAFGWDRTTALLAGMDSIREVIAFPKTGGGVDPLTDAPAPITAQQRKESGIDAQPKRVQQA
The assay is described as follows: Assay for Asp RNA synthetase-1 from Mycobacterium tuberculosis. The assay is classed as functional. Set-up: scale not given: direction of the effect not stated beside the values. The conditions noted are these: 30 µM.

Assay [2] addresses Shiga toxin 2 (Escherichia coli O157:H7) (UniProt P09385+P09386). The assay is described as follows: E. coli 0.157:H7 Shiga Toxin SOP - stx2 screening assay. The assay is classed as functional. Set-up: scale not given: direction of the effect not stated beside the values. The conditions noted are these: 30 µM.

On to `N#Cc1ccc(N2CCN(C(=O)c3cc(C4CC4)[nH]n3)CC2)c(F)c1`, for which the Percent Effect in assay [1] is -6.09%; in assay [2], -10.4%.

As to `CN1CCCC1CNC(=O)c1nnn(-c2ccc(F)cc2)c1C1CC1` (configuration not stated), the results for the Percent Effect in assay [1] and in assay [2] were 3.7% and -26%, respectively.

`c1cnc(-c2cnc(N3CCSCC3)nc2C2CC2)cn1`: the Percent Effect in assay [1] is 1.07%; in assay [2] it was 4.88%.

As for `CNc1cc2c(nn1)CCN(C(=O)c1cc(F)cc(F)c1)C2`, the Percent Effect is -0.49% in assay [1] and 12.4% in assay [2].

As to `CSc1ncc(C(=O)N2C[C@H]3CC[C@@H]2CN(Cc2ccccc2)C3)cn1`, the figures for the Percent Effect in assay [1] and in assay [2] were 1.12% and -17.1%, respectively.

Take `COCC1CN(C(=O)c2ccnnc2)Cc2c1cnn2C` (configuration not stated): the figures for the Percent Effect in assay [1] and in assay [2] were 0.28% and -14.3%, respectively.

For the compound `Cc1nc(C)n(C2CCCN(C(=O)CCCOc3ccccc3)C2)n1` (configuration not stated), the Percent Effect was -1.97% in assay [1] and 3.84% in assay [2].

`Cc1ccc(-c2ncc(C(=O)NCCNc3ncccn3)s2)c(C)c1`: the Percent Effect was 7.92% in assay [1] and -13.5% in assay [2].

On to `Cc1ccc(-c2nc(CN3CCCC(Cn4cncn4)C3)no2)cc1` (configuration not stated), for which the Percent Effect in assay [1] was 1.64%; in assay [2] it was -11.2%.

With `NC[C@H]1CC[C@H](C(NC(=O)c2ccccn2)c2ccccn2)CC1` (some centres not stated), the Percent Effect was 1.43% in assay [1] and 17% in assay [2].

As for `CC(NC(=O)NCc1cccnc1N1CCCCC1)c1nccs1` (configuration not stated), the Percent Effect in assay [1] was -6.16%; in assay [2], -7.44%.

Turning to `Cc1occc1C(=O)N1CCC2(CCCN(CC3CCC3)C2=O)C1` (configuration not stated), the figures for the Percent Effect in assay [1] and in assay [2] were -2.62% and -2.14%, respectively.

For `CC(=O)N1CCOC2(CCN(C(=O)c3cnoc3C)CC2)C1`, the Percent Effect was -1.11% in assay [1] and 4.56% in assay [2].

For the compound `CC(=O)N(Cc1ncc(C)o1)C1CCN(Cc2noc(C)n2)C1` (configuration not stated), the Percent Effect in assay [1] was 5.42%; in assay [2], 4.63%.

For the compound `Cc1cnn(C2CCCN(C(=O)c3ccnc(-n4ccnc4)c3)C2)c1` (configuration not stated), the Percent Effect in assay [1] is 3.27%; in assay [2], -22.4%.

On to `COCC1CCN(C(=O)c2cccc(S(=O)(=O)NCC3(C)COC3)c2)C1` (configuration not stated), for which the Percent Effect was 5.94% in assay [1] and 10.4% in assay [2].

Consider `CN1CCN(c2ncccc2CNc2ncccc2C#N)CC1`, for which the Percent Effect in assay [1] was found to be 3.68%; in assay [2], 2.01%.

As for `c1ncn(CC2CCCN(Cc3nc(C4CC4)no3)C2)n1` (configuration not stated), the Percent Effect is -2.51% in assay [1] and -1.62% in assay [2].

On to `Cc1cnn(CCNCC(=O)NCc2ccccc2)c1`, for which the Percent Effect was found to be 1.29% in assay [1] and 10.2% in assay [2].

Turning to `Cc1ccc(=O)n(CC2(O)CCN(Cc3ccsc3)CC2)n1`, the values for the Percent Effect in assay [1] and in assay [2] were -3.38% and 12.7%, respectively.

`CCN1CC(C(=O)NCc2ccccc2-n2cccn2)CC1=O` (configuration not stated): the Percent Effect stood at 7.12% in assay [1] and 20.1% in assay [2].

Turning to `CCC(CNC(=O)c1cc(OC)ccc1Br)N1CCc2ccccc2C1` (configuration not stated), the Percent Effect in assay [1] is 4.47%; in assay [2], 9.68%.

Turning to `COc1cccc(COCC(=O)N2CCCC(c3nncn3C)C2)c1` (configuration not stated), the Percent Effect is -1.97% in assay [1] and 8.24% in assay [2].

`CN(Cc1ccc(Cl)s1)C(=O)NCc1nnc2n1CCC2`: the values for the Percent Effect in assay [1] and in assay [2] were 0% and 27.4%, respectively.

As for `CCS(=O)(=O)NCCNC(=O)c1cc(Cl)c2c(c1)OCCCO2`, the Percent Effect is 5.01% in assay [1] and -2.3% in assay [2].

On to `COc1cc(CCC(C)O)c(OC)c2c1OCO2` (configuration not stated), for which the Percent Effect in assay [1] is -0.435%; in assay [2] it was -10.2%.

In the case of `NC(=O)c1nc(COc2ccc3c(c2)OCO3)no1`, the values for the Percent Effect in assay [1] and in assay [2] were -0.145% and -76.3%, respectively.

With `O=C(Cc1csc(-c2nnc[nH]2)n1)N1CCCC1Cn1cccn1` (configuration not stated), the Percent Effect is -4.54% in assay [1] and 5.43% in assay [2].

As to `Cc1cccc(N2CCN(CCCNC(=O)c3nccn3C)CC2)c1`, the Percent Effect in assay [1] is -3.22%; in assay [2], -11.1%.

In the case of `Cc1ncc(CNC2CCCN(Cc3noc(C4CC4)n3)C2)s1` (configuration not stated), the figures for the Percent Effect in assay [1] and in assay [2] were -4.12% and 28.2%, respectively.

On to `O=S(=O)(c1ccccc1)N1CCCN(CCCn2ccnc2)CC1`, for which the Percent Effect in assay [1] is -2.67%; in assay [2], -12.6%.

As to `O=C(c1cc(COc2ccc3c(c2)OCO3)[nH]n1)N1CCOCC1`, the Percent Effect in assay [1] was -0.0228%; in assay [2] it was -36.8%.

Take `O=C(NCc1cc(O)ncn1)C1COc2ccccc2C1` (configuration not stated): the Percent Effect was -3.92% in assay [1] and 12.8% in assay [2].

For the compound `CCN(CC)C(=O)Cn1ccc2cc(NC(=O)C3CC3)ccc21`, the Percent Effect was -1.5% in assay [1] and -4.48% in assay [2].

Consider `CN(C(=O)c1ccccc1Cl)C1CCN(c2ccccn2)CC1`, for which the Percent Effect in assay [1] was found to be 5.42%; in assay [2], 19.1%.

As for `CCOCCCNC(=O)c1cc(C(C)C)nc(N2CCCCCC2)n1`, the Percent Effect in assay [1] is 1.1%; in assay [2], -56.1%.

With `COCCNC(=O)Nc1ccc(F)c(C(N)=O)c1`, the Percent Effect in assay [1] was 3.91%; in assay [2], -19.7%.

Regarding `c1ccc(-c2nnn3c2COC(CNCC2CCOCC2)C3)cc1` (configuration not stated), the Percent Effect was 2.63% in assay [1] and -21.1% in assay [2].

Turning to `O=C(c1ccoc1)N1CC[C@@H]2O[C@H](COCc3ccccn3)CC[C@@H]21`, the Percent Effect in assay [1] was 1.36%; in assay [2], -5.78%.

`O=C1CCC2(CCN(Cc3ccc(F)cc3)CC2)N1Cc1ccccc1`: the Percent Effect is -0.182% in assay [1] and 6.77% in assay [2].

As for `CCc1csc(C2CCCN(C(=O)c3c[nH]c(C)n3)C2)n1` (configuration not stated), the Percent Effect in assay [1] is -0.0911%; in assay [2], -10.2%.

On to `CC(Cc1ccco1)NC(=O)Nc1ccc(S(C)(=O)=O)nc1` (configuration not stated), for which the values for the Percent Effect in assay [1] and in assay [2] were 1.12% and -17.3%, respectively.

For the compound `O=C(O)[C@@H]1CN(C(=O)c2ccc3[nH]nnc3c2)C[C@H]1c1cccc(F)c1`, the figures for the Percent Effect in assay [1] and in assay [2] were -0.0228% and -15.6%, respectively.

Turning to `Cc1cccc(-c2nc(C)nn2CC(=O)NC2CCCC2)c1`, the Percent Effect is -5.28% in assay [1] and -29.1% in assay [2].

Regarding `CC(C)(C)N1CCCN(C(=O)c2csc(S(N)(=O)=O)c2)CC1`, the values for the Percent Effect in assay [1] and in assay [2] were -2.95% and -17.3%, respectively.

As to `Cc1ccc(CN2CCC[C@]3(C(=O)O)CN(c4ncccn4)C[C@@H]3C2)o1`, the Percent Effect in assay [1] is 7.77%; in assay [2] it was -25.5%.

Regarding `CC(C)C(=O)NCC(=O)N(C)C1CCCN(C2Cc3ccccc3C2)C1` (configuration not stated), the Percent Effect in assay [1] came to 1.1%; in assay [2], 0.34%.

For `O=C(NCc1ccccc1-n1cccn1)N1CCN2CCCCC2C1` (configuration not stated), the Percent Effect in assay [1] is -6.8%; in assay [2], 3.68%.

In the case of `CCC(=O)N1CCCC(c2cc(Nc3ncccn3)nc(C)n2)C1` (configuration not stated), the values for the Percent Effect in assay [1] and in assay [2] were 1.35% and 12.4%, respectively.

For `CC(C)N1CCCC2(CCN(C(=O)CCCn3ccnc3)C2)C1=O` (configuration not stated), the Percent Effect in assay [1] was -5.64%; in assay [2], 15.9%.

Regarding `Cc1ccc(OCCCNC(=O)NC(C)c2nncn2C)cc1` (configuration not stated), the Percent Effect in assay [1] is -2.1%; in assay [2], 7.34%.
